Reference: PubChem BioAssay (NCATS)
Results filed as inconclusive are left out. Calls of active or inactive are those of the source. The call rests on the fitted dose curve; in most records, active means well fitted inhibition curve with a large enough effect; inconclusive means small, poorly fitted or top-dose-only effect; inactive means flat fitted curve, though single readings scatter.

These compounds were tested on Zika virus NS2B-NS3 protease (assay: Primary screen GU AMC qHTS for Zika virus inhibitors (AID 1347154; further: nearly all actives have a fitted effect of over 70% in size;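 on activity change, negative = inhibition: 0% = no-inhibitor control and -100% = no-enzyme control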)). Settings: Zika NS2B-NS3 unlinked protease, AMC fluorogenic substrate; series mostly up to 54.1 µM; activity change, negative = inhibition: at the top concentration.
Method in brief: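 Fluorogenic AMC-substrate cleavage by noncovalent NS2B-NS3 protease complex (25 nM, pH 8.0 Tris buffer with Tween 20) followed for 15 minutes at room temperature (~20% conversion). Percent inhibition from ex340/em450 signal change, fitted by 4-parameter Hill equation.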
Potency means the concentration at half of the fitted maximal effect.

Row | SMILES | activity change, negative = inhibition | Potency
1 | Cc1cccc(C=NNc2cc(N3CCOCC3)nc(OCCc3ccccn3)n2)c1 | -14.3% (inactive) | 
2 | Fc1cc(-c2cccc3ncc(-c4cnn(C5CCNCC5)c4)nc23)cc(F)c1CN1CCOCC1 | -6.63% (inactive) | 
3 | CC(C)c1noc(N2CCC(COc3ccc(-c4ccc(S(C)(=O)=O)cc4)nc3)CC2)n1 | -2.24% (inactive) | 
4 | CCOc1ccccc1OCCNC(C)Cc1ccc(OC)c(S(N)(=O)=O)c1 (stereo not drawn) | 1.31% (inactive) | 
5 | COc1cc(-c2nn(C3CCC(N4CCN(C(C)=O)CC4)CC3)c3ncnc(N)c23)ccc1NC(=O)c1cc2ccccc2n1C (stereo not drawn) | 4.9% (inactive) | 
6 | COC(=O)C1=C(C)NC(C)=C(C(=O)OCCN2CCN(C(c3ccccc3)c3ccccc3)CC2)C1c1cccc([N+](=O)[O-])c1 (stereo not drawn) | -15.5% (inactive) | 
7 | CN(C1CCc2c(c3ccccc3n2CC(=O)O)C1)S(=O)(=O)c1ccc(F)cc1 (stereo not drawn) | 11.4% (inactive) | 
8 | CCCn1c(=O)c2[nH]c(-c3cnn(Cc4cccc(C(F)(F)F)c4)c3)nc2n(CC)c1=O | 5.33% (inactive) | 
9 | CC1(O)CC(c2nc(-c3ccc4ccc(-c5ccccc5)nc4c3)c3c(N)nccn23)C1 (stereo not drawn) | 0.872% (inactive) | 
10 | CC[C@H](CO)Nc1nc(NCc2ccccc2)c2ncn(C(C)C)c2n1 |  | inactive
11 | COc1cc(OC2CCN(C)CC2)ccc1Nc1ncc2c(n1)n(C1CCCC1)c(=O)n2C | 8.88% (inactive) | 
12 | CN(C)c1nc(Cc2ccc(NC(=O)c3ccc4ccccc4c3)cc2)nc(Cl)c1CC(=O)O | -15.4% (inactive) | 
13 | CNC(=O)c1cc(Oc2ccc(NC(=O)Nc3cc(C(C)(C)C)nn3-c3ccc4ncccc4c3)c(F)c2)ccn1 | 9.7% (inactive) | 
14 | CC(C)=CCCC(C)=CCCC(C)=CCSc1ccccc1C(=O)O |  | 13.6 µM (active)
15 | Nc1ccn([C@@H]2CS[C@H](CO)O2)c(=O)n1 | -0.0353% [at 104 µM] (inactive) | 
16 | Nc1ccc(C(=O)c2cc3c(ccc4ccccc43)[nH]2)cc1 | -21.4% (inactive) | 
17 | Cn1cc(-c2ccncc2)c(-c2ccc(OCc3ccc4ccccc4n3)cc2)n1 | -13.4% (inactive) | 
18 | Nc1ccc(S(=O)(=O)Nc2ncccn2)cc1 | 10% (inactive) | 
19 | O=C(NCCCNc1nc(Nc2cccc(NC(=O)N3CCCC3)c2)ncc1I)c1cccs1 | -10.1% (inactive) | 

Row | SMILES | activity change, negative = inhibition | Potency
20 | CC(=O)OCCN1C(=O)c2c(C)nc3ccc(S(=O)(=O)N4CCOCC4)cc3c2C1=O |  | inactive
21 | Clc1cccc(-c2nnnn2Cc2cccnc2)c1Cl | -1.68% (inactive) | 
22 | Cn1cc(-c2[nH]c3cc(NC(=O)[C@H](N)C4CCCCC4)cc4c3c2C=NNC4=O)cn1 | -1.08% (inactive) | 
23 | COCCOc1ccc2c(c1)ncn2-c1ccc2cccc(N3CCC(N)CC3)c2n1 | 3.57% (inactive) | 
24 | CNc1nccc(-c2cccnc2Oc2cc(C(=O)Nc3cccc(C(F)(F)F)c3)ccc2C)n1 | 18% (inactive) | 
25 | O=C(O)CCCc1c[nH]c2ccccc12 | -0.579% (inactive) | 
26 | O=C(c1cncc(Br)c1)N1CCC(N2CCCC2)CC1 | -1.22% (inactive) | 
27 | CCCNC(=O)Nc1ccc(Oc2ncnc3cc(OC)c(OC)cc23)cc1Cl | 0.486% (inactive) | 
28 | Cn1c(CNc2ccc(C(=N)N)cc2)nc2cc(C(=O)N(CCC(=O)O)c3ccccn3)ccc21 | 5.81% [at 25.8 µM] (inactive) | 
29 | COc1cc(C(=O)N2CCC(N3CCN(C)CC3)CC2)ccc1Nc1ncc2c(n1)N(C)c1ccccc1C(=O)N2C | -4.51% (inactive) | 
30 | COc1ccc(CC2c3cc(OC)c(OC)cc3CC[N+]2(C)CCC(=O)OCCCCCOC(=O)CC[N+]2(C)CCc3cc(OC)c(OC)cc3C2Cc2ccc(OC)c(OC)c2)cc1OC (stereo not drawn) | 4.96% [at 6.83 µM] (inactive) | 
31 | Cc1cc(Nc2cc(N3CCN(C)CC3)nc(C=Cc3ccccc3)n2)n[nH]1 | 4.43% [at 104 µM] (inactive) | 
32 | CCc1cc2c(cc1N1CCC(N3CCOCC3)CC1)C(C)(C)c1[nH]c3cc(C#N)ccc3c1C2=O | -8.21% (inactive) | 
33 | Nc1nc(NCCNc2ncc(-n3ccnc3)c(-c3ccc(Cl)cc3Cl)n2)ccc1[N+](=O)[O-] | 1.67% (inactive) | 
34 | CN1c2cc(O)c(N=NC(N)=O)cc2CC1S(=O)(=O)O (stereo not drawn) | -9.69% (inactive) | 
35 | OCc1ccc(-c2ccc(-c3ccc(CO)s3)o2)s1 |  | 26.7 µM (active)
36 | CN1CCN(c2ccc3nc(-c4c(N)c5c(F)cccc5[nH]c4=O)[nH]c3c2)CC1 | 12.2% (inactive) | 
37 | C1=CCOCc2cc(ccc2OCCN2CCCC2)Nc2nccc(n2)-c2cccc(c2)OCC1 | 1.42% (inactive) | 
38 | Nc1nc(-c2nn(Cc3ccccc3F)c3ncccc23)nc(N)c1N1CCOCC1 | -7.41% (inactive) | 
